In all, about 2,800 compounds were measured (“cell viability relative to vehicle”: median about 1.1, lowest 2% from about 0.19 on). This excerpt belongs to a sample that is enriched for the lowest values.
The molecules below were run on NCI-H2228 parental (assay: cell viability relative to vehicle (fraction of vehicle); NCI-H2228 is an ALK-positive lung cancer line and DTP means drug-tolerant persister; higher = less growth inhibition). Conditions: 100 nM; treatment time 6 days.
How it was run: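 Parental NCI-H2228 cells and drug-tolerant persister cells (made with 1000 nM of a targeted drug for 13 days) were seeded in 384-well plates. The next day, the 3114-agent TargetMol anti-cancer compound library was added at 100 nM, with DMSO as vehicle. After 6 days, ATP was read with the CellTiter-Glo 3D Cell Viability Assay. Each value is cell viability relative to vehicle-treated cells.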
Molecule `C[C@H]1O[C@@H](O[C@H]2CC[C@@]3(C)[C@@H](CC[C@]4(C)[C@@H]3C=C[C@]35OC[C@@]6(CCC(C)(C)C[C@H]63)[C@@H](O)C[C@]54C)[C@]2(C)CO)[C@H](O)[C@@H](O[C@@H]2O[C@H](CO)[C@@H](O)[C@H](O)[C@H]2O)[C@H]1O` [Saikosaponin A] has a cell viability of 1.11.
Work on `C/C1=C/CC[C@H](C)C(=O)C[C@@H](C(C)C)C(=O)C1` [Curdione] yielded a cell viability of 1.07.
For `O=C1c2c(O)ccc(O)c2C(=O)c2c(NCCNCCO)ccc(NCCNCCO)c21` [Mitoxantrone], the cell viability was 0.132.
`O=C1c2cccc(O)c2C(=O)c2c(O)cccc21` [Antrapurol] gave a cell viability of 1.06.
In the case of `NCCNc1ccc(NCCN)c2c1C(=O)c1ccncc1C2=O` [Pixantrone dimaleate], the cell viability is reported as 0.405.
In the case of `COc1ccc(S(=O)(=O)N[C@@H](CNc2nc(C)nc(N3CCC(c4ccc5c(n4)NCCC5)CC3)c2C)C(=O)O)cc1`, the cell viability is reported as 0.705.
For `COc1ccc2c(c1)C(c1ccc(F)cc1)=C(CN1CCCC1)CO2`, the cell viability was 1.1.
With `COc1cc2ncnc(Nc3ccc(O)cc3)c2cc1OC` the cell viability was 1.02.
`CO[C@H]1C(=O)[C@]2(C)[C@@H](OC)C[C@H]3OC[C@@]3(OC(C)=O)[C@H]2[C@H](OC(=O)c2ccccc2)[C@]2(O)C[C@H](OC(=O)[C@H](O)[C@@H](NC(=O)OC(C)(C)C)c3ccccc3)C(C)=C1C2(C)C` [Cabazitaxel] gave a cell viability of 0.2.
`CC(=O)O[C@@]12CO[C@@H]1C[C@H](O)[C@@]1(C)C(=O)[C@H](O)C3=C(C)[C@@H](OC(=O)[C@H](O)[C@@H](NC(=O)OC(C)(C)C)c4ccccc4)C[C@@](O)([C@@H](OC(=O)c4ccccc4)[C@H]21)C3(C)C` [Docetaxel] gave a cell viability of 0.118.
Work on `CC(=O)O[C@H]1C(=O)[C@@]2(C)[C@H]([C@H](OC(=O)c3ccccc3)[C@]3(O)C[C@H](OC(=O)[C@H](O)[C@@H](NC(=O)c4ccccc4)c4ccccc4)C(C)=C1C3(C)C)[C@]1(OC(C)=O)CO[C@@H]1C[C@@H]2O` [Paclitaxel] yielded a cell viability of 0.128.
`CC(=O)O[C@@]12CO[C@@H]1C[C@H](O)[C@@]1(C)C(=O)[C@H](O)C3=C(C)[C@@H](OC(=O)[C@H](O)[C@@H](NC(=O)OC(C)(C)C)c4ccccc4)C[C@@](O)([C@@H](OC(=O)c4ccccc4)[C@H]21)C3(C)C` [Docetaxel trihydrate] showed a cell viability of 0.154.
Molecule `CC(C)NCC(O)COc1ccc(COCCOC(C)C)cc1` (racemic) [(±)-Bisoprolol hemifumarate] has a cell viability of 1.14.
`CC(C)(O)[C@H]1CC[C@H](Nc2ccc3ncc(-c4cccc(C(F)(F)F)c4)n3n2)CC1` gave a cell viability of 0.928.
`COc1cc2c(c(OC)c1OC)-c1c(cc(OC)c(OC)c1OC)CC(C)C(C)C2` (configuration not stated) [Schizandrin A] showed a cell viability of 1.11.
For `CC(C)c1c(-c2ccccc2)nc2c(C#N)c[nH]n2c1=O`, the cell viability was 1.1.
For `COC(=O)C[C@](O)(CCCC(C)(C)O)C(=O)O[C@@H]1C(OC)=C[C@]23CCCN2CCc2cc4c(cc2[C@H]13)OCO4` [Homoharringtonine], the cell viability was 0.162.
`COc1c2c(cc3oc(CO[C@@H]4O[C@H](CO)[C@@H](O)[C@H](O)[C@H]4O)cc(=O)c13)O[C@H](C(C)(C)O)C2` [Cimifugin beta-D-glucopyranoside] showed a cell viability of 1.09.
In the case of `C=C[C@H]1[C@H](O[C@@H]2O[C@H](CO)[C@@H](O)[C@H](O)[C@H]2O)OC=C2C(=O)OCC[C@]21O` [Swertiamarin], the cell viability is reported as 1.11.
Work on `CCCCCCCCCCCCCCCC(=O)O` [Palmitic acid] yielded a cell viability of 1.02.
`O=C1O[C@H]2[C@@H]3OC(=O)c4cc(O)c(O)c(O)c4-c4c(cc(O)c(O)c4O)C(=O)OC[C@H]2O[C@@H](OC(=O)c2cc(O)c(O)c(O)c2)[C@@H]3OC(=O)c2cc(O)c(O)c3c2[C@@H]2C1=CC(=O)[C@](O)(O3)C2(O)O` [Geraniin] showed a cell viability of 0.981.
`COc1cc(N2CCC(N3CCN(C)CC3)CC2)ccc1Nc1ncc(Cl)c(-c2c[nH]c3ccccc23)n1` gave a cell viability of 0.358.
With `COc1cc(C(C)C)c(Oc2cnc(N)nc2N)cc1I` the cell viability was 1.16.
`C/C(=C\c1csc(C)n1)[C@@H]1C[C@@H]2O[C@]2(C)CCC[C@H](C)[C@H](O)[C@@H](C)C(=O)C(C)(C)[C@@H](O)CC(=O)N1` [Ixabepilone] gave a cell viability of 0.119.
For `C[C@H](CCC(=O)NCC(=O)O)[C@H]1CC[C@H]2[C@@H]3[C@H](O)C[C@@H]4C[C@H](O)CC[C@]4(C)[C@H]3CC[C@]12C` [Glycochenodeoxycholic Acid], the cell viability was 1.02.
`CC(=O)OC(C)C(C)C(=O)OCC12C3CC(C)(C)[C@H](O[C@@H]1C[C@]1(C)C3=CCC3C4(C)CCC(O[C@@H]5O[C@H](C(=O)O)[C@@H](O[C@H]6O[C@H](CO)[C@@H](O)[C@H](O)[C@H]6O)[C@H](O)[C@H]5O[C@@H]5OC[C@@H](O)[C@H](O)[C@H]5O)[C@](C)(CO)C4CCC31C)C2O` (some centres not stated) [Sodium Aescinate] was tested, and the cell viability was 1.1.
`O=S(=O)(CCC(F)=C(F)F)c1ncc(Cl)s1` [Fluensulfone] gave a cell viability of 1.07.
